This excerpt belongs to a sample that is enriched for hits.
KDM5B inh – KDM5B demethylase inhibition. Potency, µM (top dose mostly 57.7 µM), hits mostly inhibitors. 220,000 tested, 2.6% active. KDM5B demethylase, FDH-coupled NADH fluorescence (FDH is formaldehyde dehydrogenase). Q9UGL1; active = well fitted inhibition curve with a large enough effect; note: 0% is about no effect; nearly all actives have a fitted effect of over 70% in size
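Coupled FDH/NAD⁺ fluorescence readout. KDM5BΔAP 200 nM final; compound titration, 10 min RT preincubation; substrate mix 12.5 µM H3K4me3, 25 µM 2-OG, 50 µM Fe(II), 100 µM ascorbate, 0.25 mM NAD⁺, 0.25 U/mL FDH; ΔRFU over 30 min.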
* marks the source's active call; other numbers are inactive results. Potency is the fitted concentration of half-maximal effect.

`Cc1cc(=O)n(CC(=O)Nc2cccc(C(C)C)c2)c(N2CCc3ccccc3C2)n1` gave KDM5B inh 22.4µM*.
`CCOC(=O)NCC(=O)NCc1cccnc1` gave KDM5B inh inactive.
Cc1ccc(-c2nnc([C@H]3CCN(C4CCC4)C3)o2)cc1 was read as KDM5B inh 31.6µM*.
For O=C(NCc1ccccc1CN1CCOCC1)c1cnn(-c2ccccc2)c1 the results were KDM5B inh inactive.
O=S(=O)(c1cccc2nsnc12)N(Cc1ccncc1)C1CC1 was read as KDM5B inh inactive.
`Cc1nnc2ccc(N3CCOCC3)nn12` gave KDM5B inh inactive.
For CCOCc1nc(C2CCCN2C(=O)Nc2ccsc2C(=O)OC)no1 (stereo unspecified) the results were KDM5B inh inactive.
Screening CC(C)CNC(=O)c1ccc2c(c1)N(S(=O)(=O)c1ccccc1F)CC2 returned KDM5B inh inactive.
Screening CNC(=O)c1cccc(-c2cnc(Nc3ccc4c(c3)OCCO4)c3c2CCO3)c1 returned KDM5B inh 39.8µM*.
For CCOc1ccc(C(=O)CC2(O)C(=O)Nc3ccc(Cl)cc32)cc1 (stereo unspecified) the results were KDM5B inh inactive.
Screening CNC(=O)c1cc(-c2ccc(F)cc2OC)cc2c1OCCN2Cc1cccnc1 returned KDM5B inh 39.8µM*.
Screening O=C(O)c1ccc2ncccc2c1 returned KDM5B inh inactive.
For O=C(Nc1cccc(F)c1)N1Cc2[nH]cnc2C[C@H]1c1nc(-c2ccc(Cl)cc2)no1 the results were KDM5B inh inactive.
For COc1ccc(CCNC(=O)c2c(C)noc2-c2ccco2)cc1OC the results were KDM5B inh inactive.
`CCc1ccccc1NCC(=O)Nc1ccc(C#N)cc1` gave KDM5B inh inactive.
`COc1ccc(-c2nn(-c3ccccc3C)cc2CN(C)C(C)c2ccncn2)cc1F` (stereo unspecified) gave KDM5B inh inactive.
COc1cccc(NC(=O)c2cc3c(N4CCCC4)nc(C)cn3n2)c1 was read as KDM5B inh 35.5µM*.
For COC(=O)C1=CN(Cc2cccs2)C=C(C(=O)OC)C1c1ccc(Cl)c(F)c1 the results were KDM5B inh inactive.
CC(C)c1ccccc1NC(=O)CSc1ccccc1Cl was read as KDM5B inh inactive.
For CCC(=O)N1Cc2ccccc2CC2(CCCCN2CC)C1 (stereo unspecified) the results were KDM5B inh 100µM*.
`CC1(C(=O)NC2CC2)CCCc2cnc(Nc3ccccc3)nc21` (stereo unspecified) gave KDM5B inh inactive.
For CN(C)c1ccc(C2CC(c3ccccc3)=CC(O)(c3ccccc3)C2C(=O)c2ccccc2)cc1 (stereo unspecified) the results were KDM5B inh inactive.
Screening CCc1ccccc1OC(C(=O)O)c1ccccc1 (stereo unspecified) returned KDM5B inh inactive.
Screening C=CCNC(=O)NC(=O)CNc1ccccc1C#N returned KDM5B inh inactive.
Screening O=C(Nc1ccc(F)cc1F)c1nc2ccccc2nc1N1CCCCC1 returned KDM5B inh inactive.
For Cc1noc(C)c1-c1cnc2[nH]cc(CC(N)=O)c2c1 the results were KDM5B inh 31.6µM*.
Screening COCCN1Cc2ccc(NCc3ccccc3)nc2C(C)(C(=O)NCc2ccccc2)C1 (stereo unspecified) returned KDM5B inh 28.2µM*.
`O=C(Cn1nc(-c2ccccc2)c2ccccc2c1=O)N1CCC(Cc2ccccc2)CC1` gave KDM5B inh inactive.
O=C([C@@H]1Cc2nc[nH]c2CN1CC1CC1)N1CCCC1 was read as KDM5B inh inactive.
For CC(C)NC(=O)N1CC[C@H](c2nc3ccc(F)cc3[nH]2)C1 the results were KDM5B inh inactive.
Screening CSc1cccc(NC(=O)Cn2ccn3nc(-c4ccc(F)cc4)c(CO)c3c2=O)c1 returned KDM5B inh inactive.
For CC(OC(=O)c1cc(S(C)(=O)=O)ccc1Cl)C(=O)Nc1nc(-c2ccccc2)cs1 (stereo unspecified) the results were KDM5B inh inactive.
For CCOC(=O)C1CCN([C@H]2CS(=O)(=O)C[C@@H]2S(=O)(=O)c2ccc(Cl)cc2)CC1 the results were KDM5B inh inactive.
Screening COc1ccc(CN2CCOC[C@H]2c2ncc(-c3ccc(C)cc3)[nH]2)cc1 returned KDM5B inh inactive.
For Cc1ccc(Nc2ncncc2-c2nc(-c3ccccc3)no2)c(C)c1 the results were KDM5B inh inactive.
For COCCn1nc(C(=O)NCC(c2ccccc2)N2CCCC2)ccc1=O (stereo unspecified) the results were KDM5B inh inactive.
For Cc1cc(C(=O)NCC(C)C)ccc1N the results were KDM5B inh inactive.
`Cc1cc(C(F)(F)F)nn1CC(=O)Nc1c(F)cc(F)cc1Br` gave KDM5B inh inactive.
For O=C(CSc1nnc(N2CCOCC2)n1-c1cccc(F)c1)N(C1=CCCCC1)C1CC1 the results were KDM5B inh inactive.
`CCCCCCOc1ccc(/C=C(/C#N)c2ccccn2)cc1` gave KDM5B inh inactive.
`O=C(C(=O)N1CCN(C(=O)c2cc(-c3ccc(Cl)cc3)nc3ccccc23)CC1)N1CCOCC1` gave KDM5B inh inactive.
For CC(C)(C)NC(=O)c1ccc(C(=O)NCC2CC2)cc1 the results were KDM5B inh inactive.
For Cc1ccc(C(=O)Nc2oc3ccccc3c(=O)c2-c2ccccc2)cc1 the results were KDM5B inh inactive.
`CC(C)CCNC(=S)Nc1ccc(Cl)cc1Cl` gave KDM5B inh inactive.
Screening COc1ccc(-c2cc(N3CCC(NC(=O)Cc4ccccc4OC)CC3)n[nH]2)cc1 returned KDM5B inh inactive.
`N#Cc1cccnc1N1CCC(NC(=O)c2ccc3cccc(F)c3n2)CC1` gave KDM5B inh 28.2µM*.
`C[C@]1(CO)[C@H]2Cc3sc(NC(=O)C4CCCCC4)nc3[C@@H](CC(=O)O)[C@]2(C)CC[C@H]1O` gave KDM5B inh inactive.
Screening Cc1cc(C(=O)COC(=O)c2nn(C)c(=O)c3ccccc23)c(C)n1CC(F)(F)F returned KDM5B inh inactive.
For COc1cc(F)ccc1-c1ccnc2nc(C3CCCCC3)nn12 the results were KDM5B inh 28.2µM*.
For COc1ccccc1CN1CCN(Cc2nc(-c3cccs3)no2)CC1 the results were KDM5B inh inactive.
For O=C(C1CCc2nnc(-c3ccc(Cl)cc3Cl)n21)N1CCOCC1 (stereo unspecified) the results were KDM5B inh inactive.
For O=C(Cn1ccn2nc(-c3ccc(F)cc3)c(CO)c2c1=O)Nc1ccccc1Cl the results were KDM5B inh 28.2µM*.
CC(C)(/C=N/O)/[N+]([O-])=C/c1ccc(F)cc1 was read as KDM5B inh inactive.
`O=C(c1ccc2nc(-c3ccccc3)cn2c1)N1CCOC(C(F)(F)F)C1` (stereo unspecified) gave KDM5B inh 31.6µM*.
CCCNC(=O)CCc1c(C)nc2c(-c3ccccc3)c(C)nn2c1C was read as KDM5B inh inactive.
